Screens as filed in PubChem BioAssay.
Hits are enriched below; roughly 2.8% of the tested compounds scored in any of these assays.
PTHR1 ag: agonists of human PTHR1 parathyroid hormone receptor. Q03431. HEK293 GP2 PTHR1 cells, GloSensor cAMP luminescence, 1 h. Potency, µM (highest dose often 115 µM), without a hit: at the highest dose activation, actives largely listed as activators. actives 0.075% (n = 410,000); note: potency is the fitted concentration of half-maximal effect; nearly all actives have a fitted effect of over 55% in size
Target sequence (Q03431 whole entry, looked up): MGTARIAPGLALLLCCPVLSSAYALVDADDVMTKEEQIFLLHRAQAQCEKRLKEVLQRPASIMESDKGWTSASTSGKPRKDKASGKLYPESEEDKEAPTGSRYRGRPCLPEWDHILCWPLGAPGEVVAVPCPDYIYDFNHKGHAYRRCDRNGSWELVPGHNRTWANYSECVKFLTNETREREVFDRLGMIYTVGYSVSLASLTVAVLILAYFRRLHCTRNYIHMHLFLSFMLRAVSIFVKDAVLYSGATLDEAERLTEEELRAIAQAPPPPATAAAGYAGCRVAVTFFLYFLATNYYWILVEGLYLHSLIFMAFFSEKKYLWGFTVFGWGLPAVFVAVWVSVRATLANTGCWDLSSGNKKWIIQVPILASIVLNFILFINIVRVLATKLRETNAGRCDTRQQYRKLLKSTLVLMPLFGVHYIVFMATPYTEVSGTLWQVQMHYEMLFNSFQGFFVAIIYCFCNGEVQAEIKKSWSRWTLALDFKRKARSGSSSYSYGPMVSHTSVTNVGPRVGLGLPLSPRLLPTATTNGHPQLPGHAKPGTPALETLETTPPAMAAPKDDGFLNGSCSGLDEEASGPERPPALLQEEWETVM
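HEK-293-derived GP2 cells expressing PTHR1 and a GloSensor cAMP reporter, 3,000/well, plated overnight, given luciferin plus IBMX (each 0.5 mM as added) for 1 h at 37 °C, then compound for 1 h at 37 °C. Luminescence was read after 15 min at room temperature.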
MBNL1-CUG inh: inhibitors of human MBNL1 binding to CUG repeat RNA; Q9NR56; TR-FRET MBNL1-His/biotin-(CUG)12 binding, 665/545 ratio; Potency, µM (doses to about 57.5 µM), for the others: at the top dose activity change, negative = inhibition, most hits filed as inhibitors; actives 0.036% (n = 280,000); AID 2675; active = well fitted inhibition curve with a large enough effect in the signal ratio, with a control signal flat, not every such curve was filed as active; inconclusive = small, poorly fitted or top-dose-only effect, or effect the other way, or a change in a side signal; inactive = no such curve, though single readings can be large or run the other way; the % refers to the signal ratio; note: potency is the fitted concentration of half-maximal effect; % is set by controls: 0 for no effect and ±100 for the full control effect
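Inhibition of protein-RNA binding appears as loss of TR-FRET between terbium anti-His antibody on MBNL1-His and streptavidin-XL665 on biotin-(CUG)12. Activity is normalized to buffer-only and uninhibited-complex controls.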
DRD3 antagonist: D3 dopamine receptor (human) antagonism; D3R cells, DiscoveRx beta-arrestin luminescence, antagonist mode; hits give low values; max response, negative = inhibition, %; actives 2.5% (n = 360,000); in the data active = max response below about -50%; inconclusive = no clear call, values can overlap the other calls; note: % is set by controls: 0 for no effect and ±100 for the full control effect
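Cells expressing the human receptor were seeded at 1500 cells/well, incubated overnight at 37 degrees C in 5% CO2, then exposed to library compounds with dopamine controls for 90 minutes at 37 degrees C before luminescent detection.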
CBFb-RUNX1 inh: inhibitors of human CBF-beta and RUNX1 interaction. Q01196+Q13951. AlphaScreen CBFb-His/RUNX1-biotin binding, biochemical. Potency, µM (highest dose often 59.8 µM), inactives show top-dose activity, negative = inhibition, usual class: inhibitors. 230,000 tested, under 10 active; note: % of control where 0% means no effect
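Read-out: AlphaScreen. Format: His-CBF-beta with biotinylated RUNX1 (30 nM each) preincubated 20 min, compound 15 min, Ni-chelate plus streptavidin beads 90 min; room temperature throughout.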
Integrin act MD: activators of alpha7 integrin expression for muscular dystrophy; alpha7betagal myoblasts, beta-gal FDG fluorescence, 48 h; actives 0.064% (n = 350,000); Potency, µM (series often up to 38.3 µM), inactives show at the top dose activation, actives largely listed as activators; AID 624291;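 note: potency is the fitted concentration of half-maximal effect; 100% = response of the positive control SU9516; nearly all actives have a fitted effect of over 60% in size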
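alpha7betagal+/- myoblasts (passage 13, 250/well) treated 48 h at 37C with compounds at 1:260 dilution of DMSO stock. Lysed, then beta-galactosidase activity read as FDG fluorescence (ex 480/em 540) after 30 min, with pre-read for autofluorescence.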
D3 ag: D3 dopamine receptor (human) agonism; actives 0.58% (n = 410,000); D3R DiscoveRx beta-arrestin cells, luminescence, 90 min; max activation, %; P35462; in the data active = max activation above about 30%; note: 0% is about no effect
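Cells at 1500/well, incubated overnight, then treated with pinned compounds (dopamine as control) for 90 min at 37 degrees C. DiscoveRx reagent added for 30 - 60 minutes at room temperature; luminescence read.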
* = called active by the depositor; [ ] = dose if it differs, or a comment. Unless noted, calls come from the whole dose curve; as a rule, active = well fitted curve in the direction sought with a large enough effect; inconclusive = small, poorly fitted or top-dose-only effect, or another doubt; inactive = no such curve, though single readings can be large; an effect the other way counts as inactive or inconclusive.

For CCC1=C(c2ccc(OC)cc2)CCC(C(=O)O)C1C (stereo not drawn) the results were PTHR1 ag inactive, DRD3 antagonist 6, Integrin act MD -17% and D3 ag -18.
`CCCNC(=O)C1CC(c2ccc(C(F)(F)F)cc2)=NO1` (stereo not drawn) gave PTHR1 ag inactive, MBNL1-CUG inh -4%, DRD3 antagonist -14, CBFb-RUNX1 inh 17%, Integrin act MD -4% and D3 ag 38*.
`FC(F)(F)c1ccc(Cl)c(NC(=S)N/N=C/c2ccccc2Cl)c1` gave PTHR1 ag inactive, MBNL1-CUG inh 2%, DRD3 antagonist -66*, CBFb-RUNX1 inh 2%, Integrin act MD -47% and D3 ag -1.
COc1ccc(Cc2nnc(NC(=O)C3CC(=O)N(c4ccccc4C)C3)s2)cc1OC (stereo not drawn) was read as PTHR1 ag -10%, DRD3 antagonist -64*, Integrin act MD 15% and D3 ag -8.
O=C(N/N=C/c1ccccc1F)NC12CC3CC(CC(C3)C1)C2 was read as PTHR1 ag -12%, MBNL1-CUG inh 6%, DRD3 antagonist -5, Integrin act MD 8% and D3 ag -9.
For Fc1ccc(-c2nnc3ccc(N4CCc5ccccc5C4)nn23)cc1 the results were PTHR1 ag -19%, MBNL1-CUG inh 36%, DRD3 antagonist inconclusive, CBFb-RUNX1 inh -1%, Integrin act MD -40% and D3 ag -2.
For O=C(Cn1ncc2c([nH]c3ccccc32)c1=O)NCCCN1CCN(c2ccccc2)CC1 the results were PTHR1 ag -46%, MBNL1-CUG inh -10%, DRD3 antagonist -63*, Integrin act MD -21% and D3 ag 6.
CCOC(=O)c1nc(Nc2ccc(C(=O)OC(C)C)cc2)c2ccccc2n1 was read as PTHR1 ag -22% and D3 ag 16.
For Cc1c(NS(C)(=O)=O)cccc1-c1nc2cccnc2s1 the results were PTHR1 ag -30%, MBNL1-CUG inh -8%, DRD3 antagonist -51*, CBFb-RUNX1 inh 1%, Integrin act MD 6% and D3 ag 1.
Screening Cc1ccc(NC(=O)Cn2c(=O)n(Cc3ccco3)c(=O)c3sc4ccccc4c32)c(C)c1 returned PTHR1 ag -3% and D3 ag 0.
`CC(=O)ON=C1C=CC(=C(C#N)c2ccccc2)C=C1` gave PTHR1 ag -35%, DRD3 antagonist -105* and D3 ag -26.
COC(=O)c1ccc(NC(=O)c2cc3cc4ccc(OC)c(Cl)c4nc3s2)cc1 was read as PTHR1 ag -32% and D3 ag -9.
`Cc1cc(F)ccc1-c1cc(C(=O)NCc2cc(C(F)(F)F)cc(C(F)(F)F)c2)[nH]n1` gave PTHR1 ag -36%, DRD3 antagonist -8 and D3 ag 0.
For CN(CCOc1ccc(Cl)c(Cl)c1)Cc1ccccc1 the results were PTHR1 ag -55%, MBNL1-CUG inh -7%, DRD3 antagonist -93*, Integrin act MD 0% and D3 ag -24.
Screening CC(C)c1ccc(Nc2c(-c3ccccc3O)nc3cnccn23)cc1 returned PTHR1 ag -47% and D3 ag 38*.
For Cc1cc(N2CCCC2)nc(N2C3CCC2CC(O)(c2ccc(F)cc2)C3)n1 (stereo not drawn) the results were MBNL1-CUG inh -12% and CBFb-RUNX1 inh -3%.
`O=C(NC1CCCC1)C(c1ccc(Cl)cc1)N1CCOCC1` (stereo not drawn) gave PTHR1 ag -2%, MBNL1-CUG inh -12%, DRD3 antagonist 9, CBFb-RUNX1 inh inconclusive, Integrin act MD 0% and D3 ag 1.
`O=C(NNC(=O)c1cc2cc(OC(F)(F)F)ccc2[nH]1)c1cccc(C(F)(F)F)c1` gave PTHR1 ag inactive, DRD3 antagonist -13, CBFb-RUNX1 inh -2%, Integrin act MD 9% and D3 ag -2.
Cc1cccc(-c2nnc(-c3cccc(NC(=O)Cc4cccs4)c3)o2)c1 was read as PTHR1 ag -49%[57.5 µM], MBNL1-CUG inh 1%, DRD3 antagonist 34, CBFb-RUNX1 inh 2%, Integrin act MD -20% and D3 ag 31*.
O=C(C[C@@H]1C/C=C\C[C@@H](Cc2ccc(F)cc2)C(=O)OC[C@@H](Cc2ccccc2)NC1=O)N[C@H](CO)Cc1ccccc1 was read as PTHR1 ag inactive, DRD3 antagonist -25, Integrin act MD 0% and D3 ag 5.
`Cc1ccccc1OCCn1cnc2cc([N+](=O)[O-])ccc2c1=O` gave PTHR1 ag -51%, MBNL1-CUG inh inconclusive, DRD3 antagonist 20, CBFb-RUNX1 inh inconclusive, Integrin act MD -7% and D3 ag 0.
`COC(=O)c1cc(Br)ccc1NC(=O)Nc1ccc(C)cc1` gave PTHR1 ag -4%[57.5 µM], DRD3 antagonist -80*, Integrin act MD -40% and D3 ag -6.
`Cn1nccc1C(=O)Nc1ccc2c(c1)OCO2` gave PTHR1 ag inactive, MBNL1-CUG inh 5%, DRD3 antagonist 4, Integrin act MD 19% and D3 ag 14.
CC(=O)/C(N=Nc1cc2c(c([N+](=O)[O-])c1C)C(C)(C)CC2(C)C)=C(\C)O was read as PTHR1 ag -25%, MBNL1-CUG inh -13%, DRD3 antagonist 21, CBFb-RUNX1 inh 7%, Integrin act MD 29% and D3 ag 34*.
For O=c1nc2ccccc2c2n1CC(CN1CCN(c3ccccc3F)CC1)N2 (stereo not drawn) the results were PTHR1 ag inconclusive, MBNL1-CUG inh 4%, DRD3 antagonist -69*, CBFb-RUNX1 inh -1%, Integrin act MD 22% and D3 ag -16.
`COc1cccc(C(=O)OCC(=O)NC23CC4CC(CC(C4)C2)C3)c1` gave PTHR1 ag inactive, DRD3 antagonist -1, Integrin act MD -20% and D3 ag 3.
`Cc1ccc(C)c(CN2CCC(CNC(=O)Nc3ccc(C)c(C)c3)CC2)c1` gave PTHR1 ag inactive, MBNL1-CUG inh -5%, DRD3 antagonist inconclusive, Integrin act MD -67% and D3 ag -15.
